This is part of a sample that, as a whole, favours compounds with a hit. Of some 79,000 tested, about 15% had one in any assay. Active and inactive are the calls of the source. Rule as the data show it: active = growth inhibition above about 70%; inactive = the rest.
How the values were obtained:
[1] = NCI Yeast Anticancer Drug Screen. Data for the wt2 strain (AID 169);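 also: 0% = growth of vehicle-treated yeast cultures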; conditions: S. cerevisiae wt2 strain growth inhibition, stronger effect = higher value
Procedure, shortened: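 Compound exposure of yeast; growth compared with vehicle controls; inhibition reported.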

[2] = NCI Yeast Anticancer Drug Screen. Data for the mlh1 strain (AID 171);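 also: 0% = growth of vehicle-treated control cultures of the same strain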; conditions: S. cerevisiae mlh1 strain growth inhibition, stronger effect = higher value
Procedure, shortened: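 Compounds are applied to a genetically altered yeast strain, and its growth is compared with that of vehicle-treated cultures to give percent inhibition.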

[3] = NCI Yeast Anticancer Drug Screen. Data for the sgs1 strain (AID 173);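 also: 0% = growth of vehicle-only control cultures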; conditions: S. cerevisiae sgs1 mutant, stronger effect = higher value
Procedure, shortened: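 Compounds applied to genetically altered yeast; growth compared with vehicle-treated cultures to give % inhibition.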

[4] = NCI Yeast Anticancer Drug Screen. Data for the mlh1 rad18 strain (AID 175); conditions: S. cerevisiae mlh1 rad18 strain growth inhibition, stronger effect = higher value
Procedure, shortened: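 Cells of a genetically altered yeast strain, deficient in DNA damage repair, were treated with compound. Their growth was then compared with that of vehicle-treated cultures to give inhibition.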

[5] = NCI Yeast Anticancer Drug Screen. Data for the rad18 strain (AID 177); conditions: S. cerevisiae rad18 mutant growth inhibition, stronger effect = higher value
Procedure, shortened: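 Compounds are applied to a repair-deficient yeast strain, and growth is compared with that of vehicle-treated cultures to give percent inhibition.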

[6] = NCI Yeast Anticancer Drug Screen. Data for the rad52 strain (AID 147);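 also: 0% = growth of vehicle-treated control cultures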; conditions: S. cerevisiae rad52 mutant growth inhibition, stronger effect = higher value
Procedure, shortened: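 DNA repair-defective yeast; compound exposure; growth scored against vehicle controls.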

[7] = NCI Yeast Anticancer Drug Screen. Data for the wt1 strain (AID 149);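 also: 0% = growth of vehicle-treated wt1 cultures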; conditions: S. cerevisiae wt1 strain (SPY 50644) growth inhibition, stronger effect = higher value
Procedure, shortened: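 Compounds are added to wt1 yeast cultures. Growth is then measured. Inhibition is expressed relative to vehicle-treated controls.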

[8] = NCI Yeast Anticancer Drug Screen. Data for the rad50EPP+ strain (AID 151);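 also: 0% = growth of vehicle-treated control cultures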; conditions: S. cerevisiae rad50 mutant strain, stronger effect = higher value
Procedure, shortened: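 rad50EPP+ yeast treated with test compounds. Readout: growth vs vehicle control.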

[9] = NCI Yeast Anticancer Drug Screen. Data for the mgt1 strain (AID 153); conditions: S. cerevisiae mgt1 mutant growth inhibition, stronger effect = higher value
Procedure, shortened: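 Growth inhibition relative to vehicle controls was scored for the mgt1 yeast strain after compound exposure.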

[10] = NCI Yeast Anticancer Drug Screen. Data for the rad50 strain (AID 155);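 also: 0% = growth of vehicle-only cultures of the same strain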; conditions: S. cerevisiae rad50 strain growth inhibition, stronger effect = higher value
Procedure, shortened: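 Inhibition values express reduced yeast growth in compound-treated cultures relative to vehicle-treated controls.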

[11] = NCI Yeast Anticancer Drug Screen. Data for the mec2-1 strain (AID 157); conditions: S. cerevisiae mec2-1 strain, stronger effect = higher value
Procedure, shortened: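 Growth inhibition is read against vehicle-treated controls after compound exposure of the mec2-1 yeast strain, which is defective in DNA damage repair or cell cycle control.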

[12] = NCI Yeast Anticancer Drug Screen. Data for the rad14 strain (AID 159);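 also: 0% = growth of vehicle-treated control cultures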; conditions: S. cerevisiae rad14 strain growth inhibition, stronger effect = higher value
Procedure, shortened: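 A mutant yeast strain defective in DNA damage repair is treated with compound; inhibition of its growth is scored against untreated, vehicle-exposed cultures.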

[13] = NCI Yeast Anticancer Drug Screen. Data for the sgs1 mgt1 strain (AID 161);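 also: 0% = growth of cultures given vehicle only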; conditions: S. cerevisiae sgs1 mgt1 strain, stronger effect = higher value
Procedure, shortened: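 Growth of a repair-deficient yeast mutant was monitored after compound treatment and expressed as inhibition relative to vehicle-treated cultures.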

[14] = NCI Yeast Anticancer Drug Screen. Data for the CLN2oe strain (AID 163);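 also: 0% = growth of vehicle-only control cultures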; conditions: S. cerevisiae CLN2oe strain, stronger effect = higher value
Procedure, shortened: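 Compound-treated yeast; growth vs vehicle ctrl = % inhibition. Genetically altered strain (cell-cycle control).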

[15] = NCI Yeast Anticancer Drug Screen. Data for the cln2 rad14 strain (AID 165);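 also: 0% = growth equal to vehicle treated cultures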; conditions: S. cerevisiae cln2 rad14 strain, stronger effect = higher value
Procedure, shortened: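 Growth inhibition, relative to vehicle-treated controls, is the read-out. The test organism is a yeast strain with defined genetic alterations, cln2 rad14.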

[16] = NCI Yeast Anticancer Drug Screen. Data for the bub3 strain (AID 167); conditions: S. cerevisiae bub3 mutant strain, stronger effect = higher value
Procedure, shortened: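 Steps: expose the mutant yeast strain to compound; grow alongside vehicle-treated cultures; measure growth; express inhibition against the vehicle cultures.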

[17] = at 5.0 µM (retest, dose inferred, filed as 0.5)
[18] = at 50.0 µM (retest, dose inferred, filed as 5.0)

Measured: growth inhibition

c1ccc2c(c1)ccn2CCc1c[nH]c2ccccc12
active: [1]; at 100.0 µM 97% | [2]; at 100.0 µM 97% | [3]; at 100.0 µM 95% | [4]; at 50.0 µM 91.4% | [5]; at 100.0 µM 98%
inactive: [1]; at 1.2 µM -29% | [1]; at 3.7 µM -28% | [1]; at 11.0 µM -20% | [1]; at 33.0 µM 20% | [2]; at 1.2 µM -18% | [2]; at 3.7 µM -14% | [2]; at 11.0 µM -6% | [2]; at 33.0 µM 15% | [3]; at 1.2 µM -38% | [3]; at 3.7 µM -38% | [3]; at 11.0 µM -20% | [3]; at 33.0 µM 20% | [4]; [17] 3% | [4]; [18] 51% | [5]; at 1.2 µM -42% | [5]; at 3.7 µM -46% | [5]; at 11.0 µM -23% | [5]; at 33.0 µM 9%

CN(C)CCNC(=Cc1ccc2ccccc2[n+]1C)NCCN(C)C
inactive: [6]; at 1.2 µM 0% | [6]; at 3.7 µM 0% | [6]; at 11.0 µM 0% | [6]; at 33.0 µM -1% | [6]; at 100.0 µM -2% | [7]; at 1.2 µM 0% | [7]; at 3.7 µM -2% | [7]; at 11.0 µM -2% | [7]; at 33.0 µM -1% | [7]; at 100.0 µM 0% | [8]; at 1.2 µM -2% | [8]; at 3.7 µM 0% | [8]; at 11.0 µM 1% | [8]; at 33.0 µM 3% | [8]; at 100.0 µM 2% | [9]; at 1.2 µM 0% | [9]; at 3.7 µM 0% | [9]; at 11.0 µM -3% | [9]; at 33.0 µM -1% | [9]; at 100.0 µM -1% | [10]; at 1.2 µM 1% | [10]; at 3.7 µM 1% | [10]; [17] -1% | [10]; at 11.0 µM 1% | [10]; at 33.0 µM 2% | [10]; [18] 2% | [10]; at 50.0 µM 24.2% | [10]; at 100.0 µM 1% | [11]; at 1.2 µM -5% | [11]; at 3.7 µM 0% | [11]; [17] 0% | [11]; at 11.0 µM 3% | [11]; at 33.0 µM 1% | [11]; [18] 2% | [11]; at 50.0 µM 19.6% | [11]; at 100.0 µM 1% | [12]; at 1.2 µM -2% | [12]; at 3.7 µM -1% | [12]; at 11.0 µM -2% | [12]; at 33.0 µM -3% | [12]; at 100.0 µM -2% | [13]; [17] -12% | [13]; [18] -13% | [13]; at 50.0 µM 19.4% | [14]; at 1.2 µM -3% | [14]; at 3.7 µM 0% | [14]; at 11.0 µM 0% | [14]; at 33.0 µM 4% | [14]; at 100.0 µM -1% | [15]; [17] 1% | [15]; [18] 8% | [15]; at 50.0 µM -2.95% | [16]; at 1.2 µM 2% | [16]; at 3.7 µM -3% | [16]; [17] -3% | [16]; at 11.0 µM 0% | [16]; at 33.0 µM -9% | [16]; [18] -2% | [16]; at 50.0 µM -4.65% | [16]; at 100.0 µM -5% | [1]; at 1.2 µM -2% | [1]; at 3.7 µM -3% | [1]; at 11.0 µM -2% | [1]; at 33.0 µM -2% | [1]; at 100.0 µM 0% | [2]; at 1.2 µM 0% | [2]; at 3.7 µM -2% | [2]; at 11.0 µM 1% | [2]; at 33.0 µM 0% | [2]; at 100.0 µM 0% | [3]; at 1.2 µM 0% | [3]; at 3.7 µM 0% | [3]; at 11.0 µM 0% | [3]; at 33.0 µM 0% | [3]; at 100.0 µM 1% | [4]; [17] -4% | [4]; [18] 47% | [4]; at 50.0 µM 34%

CC(=O)Oc1ccc2c(c1)Cc1cc(N3C(=O)C=CC3=O)ccc1-2
inactive: [6]; at 1.2 µM 10% | [6]; at 3.7 µM 29% | [7]; at 1.2 µM 1% | [7]; at 3.7 µM 12% | [7]; at 11.0 µM 35% | [9]; at 1.2 µM 7% | [9]; at 3.7 µM 19% | [9]; at 11.0 µM 58% | [10]; at 1.2 µM 7% | [10]; at 3.7 µM 32% | [10]; [17] 27% | [10]; at 50.0 µM 46.1% | [11]; at 1.2 µM 15% | [11]; at 3.7 µM 30% | [11]; [17] 44% | [11]; at 50.0 µM 47.7% | [12]; at 1.2 µM 10% | [12]; at 3.7 µM 25% | [12]; at 11.0 µM 61% | [13]; [17] 17% | [13]; at 50.0 µM 58.2% | [14]; at 1.2 µM 1% | [14]; at 3.7 µM 12% | [14]; at 11.0 µM 35% | [15]; [17] 7% | [15]; at 50.0 µM 24.2% | [16]; at 1.2 µM -9% | [16]; at 3.7 µM 1% | [16]; [17] 8% | [16]; at 11.0 µM 37% | [16]; at 50.0 µM 48.6% | [1]; at 1.2 µM 1% | [1]; at 3.7 µM 15% | [1]; at 11.0 µM 46% | [2]; at 1.2 µM 13% | [2]; at 3.7 µM 24% | [3]; at 1.2 µM 16% | [3]; at 3.7 µM 33% | [4]; [17] 67% | [4]; at 50.0 µM 40.6% | [5]; at 1.2 µM 10% | [5]; at 3.7 µM 30%
active: [6]; at 11.0 µM 73% | [6]; at 33.0 µM 96% | [6]; at 100.0 µM 95% | [7]; at 33.0 µM 93% | [7]; at 100.0 µM 97% | [8]; at 1.2 µM 81% | [8]; at 3.7 µM 96% | [8]; at 11.0 µM 98% | [8]; at 33.0 µM 97% | [8]; at 100.0 µM 92% | [9]; at 33.0 µM 98% | [9]; at 100.0 µM 95% | [10]; at 11.0 µM 83% | [10]; at 33.0 µM 96% | [10]; [18] 99% | [10]; at 100.0 µM 93% | [11]; at 11.0 µM 72% | [11]; at 33.0 µM 97% | [11]; [18] 99% | [11]; at 100.0 µM 97% | [12]; at 33.0 µM 98% | [12]; at 100.0 µM 97% | [13]; [18] 99% | [14]; at 33.0 µM 92% | [14]; at 100.0 µM 96% | [15]; [18] 98% | [16]; at 33.0 µM 94% | [16]; [18] 98% | [16]; at 100.0 µM 97% | [1]; at 33.0 µM 98% | [1]; at 100.0 µM 96% | [2]; at 11.0 µM 74% | [2]; at 33.0 µM 98% | [2]; at 100.0 µM 97% | [3]; at 11.0 µM 79% | [3]; at 33.0 µM 98% | [3]; at 100.0 µM 97% | [4]; [18] 98% | [5]; at 11.0 µM 85% | [5]; at 33.0 µM 96% | [5]; at 100.0 µM 95%

Source: PubChem BioAssay (NCI)
